# Shown are actives, neighbours in structure and some others; about 6.9% of the full set was active somewhere.
# IL1B secr inh – inflammasome signaling inhibition, IL-1 beta readout; THP-1 LPS/ATP IL-1B secretion, AlphaLISA, 16 h; stronger effect = lower value; activity change, % at 57.5 µM; 360,000 compounds, 4.7% hits; AID 743279; in the data active = activity change below about -50%; inconclusive = mostly about -30% to -49%; also: % is scaled to controls: 0 for no effect and ±100 for the full control effect
#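 Secreted IL-1B measured by AlphaLISA bead assay after 16 h compound exposure of THP-1 cells; compounds (final up to 57.5 uM) added 1 h before LPS (250 ng/mL) and ATP (1.25 mM) stimulation; lower signal means less secretion.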
# SW480 rerep – induces DNA re-replication in SW480 colon adenocarcinoma cells | SW480 DNA re-replication, Hoechst DNA content imaging, 48 h | Potency, µM (titrated, usually from 46.1 µM), for the others: at the top dose re-replication activation, actives largely listed as activators | 340,000 compounds, 1.8% hits | AID 624297; also: potency is read from the fitted curve at half-maximal effect; % of control where 0% means no effect; nearly all actives have a fitted effect of over 55% in size
#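 Image-based read-out: total Hoechst fluorescence of nuclei (405 nm excitation, 500-530 nm emission), with hits raising the fraction of high-intensity nuclei. SW480 colon cells incubated 48 hr with compounds at 37 C.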
# Giardia kill – kills Giardia lamblia. activity change, % at 7.66 µM, hits read low. 340,000 compounds, 0.15% hits. Giardia lamblia trophozoite viability; in the data active = activity change below about -80%; inconclusive = between about -30% and that limit;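 also: parasites exposed to compound for two days anaerobically before the ATP read; % is scaled to controls: 0 for no effect and ±100 for the full control effect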
#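 Anaerobic 48 hrs incubation at 37 deg C of 100 trophozoites/well with test compounds; ATPLite 1-Step luminescence, 15-30 min RT, reports cellular ATP as viability.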
# MCF10A rerep – DNA re-replication induction in MCF 10a cells. MCF 10A DNA re-replication, Hoechst nuclear intensity, 48 h. 350,000 compounds, 2.9% hits. Potency, µM (top dose mostly 46.1 µM), for the others: at the top dose activity, positive = re-replication, hits mostly activators; also: potency is read from the fitted curve at half-maximal effect; % of control where 0% means no effect; nearly all actives have a fitted effect of over 50% in size
# Vif-APOBEC3G blk – Vif-A3G binding inhibition. Q9HC16. HeLa A3G-eYFP + Vif (tagged APOBEC3G with the HIV-1 protein that degrades it), YFP fluorescence, overnight. Potency, µM (highest dose often 46.1 µM), without a hit: top-dose activity, negative = active, most hits filed as inhibitors. 410,000 compounds, 0.076% hits; also: potency is read from the fitted curve at half-maximal effect; % is scaled to controls: 0 for no effect and ±100 for the full control effect; nearly all actives have a fitted effect of over 60% in size
# Target sequence (Q9HC16 whole entry, looked up): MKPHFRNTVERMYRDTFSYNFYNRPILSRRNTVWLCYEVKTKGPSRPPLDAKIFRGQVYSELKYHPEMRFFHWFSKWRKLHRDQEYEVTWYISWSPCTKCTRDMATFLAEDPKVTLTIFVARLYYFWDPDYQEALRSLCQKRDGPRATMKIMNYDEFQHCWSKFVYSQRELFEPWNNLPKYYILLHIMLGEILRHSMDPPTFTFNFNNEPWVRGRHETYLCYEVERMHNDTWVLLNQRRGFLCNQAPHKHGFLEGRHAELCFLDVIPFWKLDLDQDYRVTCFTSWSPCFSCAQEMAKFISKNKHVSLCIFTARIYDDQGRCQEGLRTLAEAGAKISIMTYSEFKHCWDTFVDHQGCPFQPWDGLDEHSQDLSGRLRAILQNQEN
#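 HeLa cells stably expressing Vif and C-terminally eYFP-tagged A3G, seeded overnight at 37 deg C, then exposed to compound by pintool overnight at 37 deg C. Rise in yellow fluorescence (Ex 488/Em 500-530, Acumen) marks blocked Vif-driven A3G degradation.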
# Vif-A3F inh – Vif-A3F binding inhibition. HeLa A3F-eYFP + Vif (tagged APOBEC3F with the HIV-1 protein that degrades it), YFP fluorescence increase. 390,000 compounds, 0.2% hits. Potency, µM (top dose mostly 46.1 µM), for the others: at the highest dose activity, negative = active; also: potency is read from the fitted curve at half-maximal effect; % of control where 0% means no effect; nearly all actives have a fitted effect of over 65% in size
#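 HeLa cells stably expressing A3F-eYFP plus Vif, plated and incubated overnight at 37 deg C, then exposed to compounds overnight at 37 deg C. Blocked degradation read as raised yellow fluorescence (Ex 488/Em 500-530).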
# * marks the source's active call; other numbers are inactive results; ? = inconclusive; nt = not tested or not shown; ! = not confirmed by another sample; [ ] = dose if it differs, or a comment. Unless noted, calls follow the shape of the dose curve; as a rule, active = well fitted curve in the direction sought with a large enough effect; inconclusive = small, poorly fitted or top-dose-only effect, or another doubt; inactive = no such curve, though single readings can be large; an effect the other way counts as inactive or inconclusive.
SMILES,IL1B secr inh,SW480 rerep,Giardia kill,MCF10A rerep,Vif-APOBEC3G blk,Vif-A3F inh
COc1cc(OC)c(OC)cc1CNCCc1cccc(F)c1,-17,1%,-16,-7%,4%,-4%
CCSc1nnc(NC(=O)c2cccn(Cc3ccc(Cl)cc3)c2=O)s1,nt,nt,nt,nt,-1%,5%
Cc1ccc(S(=O)(=O)Oc2ccccc2C=C2C(=O)NC(=O)NC2=O)cc1,-55*,nt,nt,nt,-7%,-3%
COc1ccc(OC)c(-n2c(O)c(C=Nc3c(C)n(C)n(-c4ccccc4)c3=O)c(=O)[nH]c2=O)c1,0,?,2,?,5%,1%
O=c1[nH]c(CN2CC=C(c3ccccc3)CC2)nc2cc(C(F)(F)F)ccc12,25,1%,12,15µM*,-15%,-7%
[O]=[Sb]([OH])([OH])[c]1ccccc1,nt,nt,-3,nt,1%,nt
CCC(C)c1ccc(N2C(=O)NC(=O)/C(=C/c3cccn3CCOc3ccc(C)cc3)C2=O)cc1 (configuration not stated),0,17%,0,21µM*,-8%,0%
COc1cc(C2SCC(=O)Nc3c2c(C)nn3-c2ccccc2)cc(OC)c1OC (configuration not stated),14,-2%,5,1%,2%,-10%
O=[N+]([O-])c1c(Cl)cccc1-c1c[nH]cc1Cl,nt,14%,nt,?,nt,nt
C[C@H]1C=CC(=O)O[C@H]1c1ccccc1,-105*,-7%[9.22 µM],3,?,-18%,8%
Cc1cc2c(C(F)(F)F)cc(=O)oc2c2c1NCCC2,0,?,24,1%,-3%,-26%
CC(=O)O[C@@]12CO[C@@H]1C[C@@H](O)[C@@]1(C)C(=O)[C@H](O)C3=C(C)[C@@H](OC(=O)[C@H](O)[C@@H](NC(=O)c4ccccc4)c4ccccc4)C[C@@](O)([C@@H](OC(=O)c4ccccc4)C12)C3(C)C (some centres not stated),30,8.2µM*,-12,?,-39%,-9%
O=C1CN=C(c2cc([N+](=O)[O-])ccc2Cl)c2cc([N+](=O)[O-])ccc2N1,-12,1.6µM*,4,?,-2%,2%
O=C1CN=C(c2ccccc2)c2cc([N+](=O)[O-])ccc2N1,-78*,-38%,-29,-8%,0%,-1%
COC(=O)c1ccc(NC(=O)c2cccn(Cc3ccccc3C)c2=O)cc1,nt,nt,nt,nt,4%,6%
Clc1cccc(N2Cc3cc(-c4ccccc4)ccc3-n3nncc3C2)c1,-110*,nt,nt,nt,?,nt
CN1C(=O)C(O)N=C(c2ccccc2)c2cc(Cl)ccc21 (configuration not stated),nt,-11%,nt,2%,nt,nt
CC12Cc3cnoc3C=C1CCC1C2CCC2(C)C1CCC2(C)O (configuration not stated),-50*,1%,-12,?,-5%,0%
Oc1cc(Cl)c(Cl)c(Cl)c1Cl,?,-3%,-25,15µM*,-4%,-11%
COc1cc2c(cc1OC)-c1c(OC)c(OC)c(OC)c3ccnc(c13)C2=O,?,8.2µM*,-83*,?,-18%,1%
Cc1cccc(-n2c(/C=C/c3ccccc3O)nc3ccccc3c2=O)c1,nt,nt,nt,nt,7%,-12%
C[C@H](CO)N1C[C@H](C)[C@@H](CN(C)C(=O)NC2CCCCC2)Oc2c(cccc2N(C)C)C1=O,-1,?,-22,-35%,1%,0%
CC(=O)OC1CCC2(C)C(CCC3C2CC(=O)C2(C)C3CC(N3CC3)C2C(C)=O)C1 (configuration not stated),-72*,?,-8,?,-5%,10%
CC[C@@H]1[C@@H]2C[C@H]3[C@H]4N(C)c5ccccc5[C@@]45C[C@@H]([C@@H]2[C@@H]5O)N3[C@H]1O,nt,-3%[20.6 µM],nt,1%[20.6 µM],nt,nt
O=C(c1ccc2c(c1)OCO2)N1CCC2(CC1)OCCO2,63,-11%,2,-1%,-9%,-2%
SMILES,IL1B secr inh,SW480 rerep,Giardia kill,MCF10A rerep,Vif-APOBEC3G blk,Vif-A3F inh
CN1C(=S)CN=C(c2ccccc2)c2cc(Cl)ccc21,nt,-4%,nt,1%,nt,nt
O=c1c2ccccc2nc(/C=C/c2ccc(O)cc2)n1-c1ccccc1O,?,17%,-13,21µM*,?,-3%
OC[C@H]1O[C@@H](n2cnc3cc(Cl)c(Cl)cc32)[C@H](O)[C@@H]1O,-70*,-10%,-21,?,-4%,-11%
COc1cccc2c1cc([N+](=O)[O-])c1c(C(=O)O)cc3c(c12)OCO3,-58*,-1%,0,?,-14%,?
O=C1NC(=S)NC(=O)C1=Cc1cccc2cc3ccccc3cc12,-99*,21%,-10,?,?,-7%
C[C@H](CO)N1C[C@H](C)[C@H](CN(C)C(=O)Oc2ccccc2)OCc2cnnn2CCCC1=O,10,nt,nt,nt,1%,-1%
CCN(CC)S(=O)(=O)c1ccc(C(=O)O)cc1,1,?,28,1%,2%,1%
CCCCCSc1cc(O)c(C(CNC)C(C)C)cc1OC (configuration not stated),-68*,?,-19,?,1%,-6%
COc1cc(CNCCc2c[nH]c3ccccc23)cc(OC)c1,-80*,?,15,15%,-1%,6%
C[C@H](N)Cc1ccccc1,nt,2%,nt,0%,nt,nt
COc1ccc(CCNCc2ccc(Br)cc2)cc1OC,-27,-3%,14,-3%,1%,-2%
C[C@@H]1O[C@@H](O[C@H]2C[C@@H](O)[C@]3(CO)[C@H]4[C@H](O)C[C@]5(C)[C@@H](C6=CC(=O)OC6)CC[C@]5(O)[C@@H]4CC[C@]3(O)C2)[C@H](O)[C@H](O)[C@H]1O,-56*,0.26µM*!,-14,0.058µM*!,-5%,-5%
Nc1nc(F)nc2c1ncn2[C@@H]1O[C@H](CO)[C@@H](O)[C@@H]1O,82,11%,?,-4%,5%,-9%
Cc1ccc(-c2nc3c(=O)n(C)c(=O)nc-3n(C)n2)cc1,nt,nt,-95*,nt,-13%,nt
CC(=O)OC1CC(OC2C(O)CC(OC3C(O)CC(OC4CCC5(C)C(CCC6C5CCC5(C)C(C7=CC(=O)OC7)C(O)CC65O)C4)OC3C)OC2C)OC(C)C1OC1OC(CO)C(O)C(O)C1O (configuration not stated),-80*,1.2µM*,-13,?,-4%,-29%
COc1cc(C2c3cc4c(c(O)c3CC3COC(=O)C32)OCO4)cc(OC)c1O (configuration not stated),nt,nt,?,nt,-53%,nt
CCc1ccc(OCC(=O)N2CCN(CCc3ccccn3)CC2)cc1,nt,nt,nt,nt,0%,2%
CC[C@]1(C(=O)OC)[C@H]2C(=O)N(Cc3ccccc3)C(=O)[C@H]2[C@H]2CN=C(SCc3ccc(C(=O)OC)cc3)N21,19,?,-3,-2%,0%,-2%
